Experimental data: ChEMBL document CHEMBL4513216, “Probing the Open Global Health Chemical Diversity Library for Multistage-Active Starting Points for Next-Generation Antimalarials” (ACS Infect Dis, 2020)
About 2,100 (3.2%) of roughly 65,000 compounds showed an effect of 50% or more. The median lay at about -52%. Shown is part of a subset that was picked to be rich in strong results.

These molecules were tested on Plasmodium falciparum (assay: Screen against P. falciparum Asexual Blood Stage (ABS), at 5uM). Details: tested at 5 uM.
Format: functional, Dd2

SMILES | INHIBITION
O[C@@H]1C[C@H]2CN(Cc3ccccc3)[C@H](Cc3ccccc3)CN2C1 | 69.1%
Cc1cc(NC(=O)CN2CCCC2c2noc(C)n2)n(C(C)(C)C)n1 (configuration not stated) | -108%
CC(C)C(=O)NCCc1nc(-c2ccncc2)n[nH]1 | -11.5%
CNC(=O)CN1CCOCC12CCN(C(=O)c1ccc(C)cc1)CC2 | -78%
CSCCNc1ccc(C(=O)N(C)Cc2ccc3ccccc3n2)cn1 | -73.9%
Cc1ccc(CCC(=O)N2CCOCC2)cc1Cl | -148%
CCc1n[nH]c(C(=O)N2CCN(c3ccc4ccccc4c3)CC2)c1C | -8.02%
Cc1nc(CCCNC(=O)Nc2cc(F)cc(F)c2)n[nH]1 | 0.825%
Cc1cc(C2CCCN(CC(=O)N3CCCc4ccccc43)C2)n[nH]1 (configuration not stated) | -8.74%
CCCc1cnc(C)nc1N1CCC(Cn2cc(CO)nn2)CC1 | -65.7%
CCN(Cc1ccncc1)c1cc(C2CCCNC2)nc(C)n1 (configuration not stated) | -121%
Cn1cc(CN2CCCCC2c2ccc(-c3cccc(F)c3)nc2)cn1 (configuration not stated) | 2.27%
CS(=O)(=O)CCC(=O)Nc1nccn1Cc1ccccc1Cl | -70.9%
O=C(c1ccc[nH]1)N1C[C@@H]2CC[C@H]1CN(C1Cc3ccccc3C1)C2 | -60.5%
CCC1=N[C@@]2(CC[C@@H]3CN(Cc4ccc(F)cc4)C[C@@H]32)C(=O)N1C | 40.2%
Cc1nc(CN2CC[C@H](OCC3CC3)[C@@H]2Cc2cccnc2)cs1 | 60.4%
CCS(=O)(=O)N1CCc2c(COCc3ccncc3)cncc2C1 | -181%
CC(C)c1nn(C)c(N(C)C)c1CNCc1cccc2cccnc12 | 67.5%
COC[C@]1(O)CCN(c2cc(C3CC3)ncn2)CC1(C)C | -106%
O=S(=O)(Nc1ccc(Oc2ccc3c(c2)OCO3)cc1)N1CCCCC1 | -59.9%
CC(C)CNC(=O)C1(Cc2ccccc2-c2ccccc2)CCNC1 (configuration not stated) | 52%
Cc1nccn1-c1ccc(N2CCC(NC(C)CC(C)C)CC2)cc1 (configuration not stated) | 30.2%

SMILES | INHIBITION
CN(C)c1ncc(-c2ccc(C(N)=O)cc2)c(C2CCNC2)n1 (configuration not stated) | -37.9%
Cc1cc(CN2CCc3c(CNc4ncccn4)cncc3C2)oc1C | 0.619%
Cc1ccnn1CCC(=O)N1C[C@@H]2CC[C@H]1CN(CC(=O)N(C)C)C2 | -46.9%
Cc1cccn2cc(CN3CCCC(c4ccn[nH]4)C3)nc12 (configuration not stated) | -34%
CCCNCc1cn(C)nc1-c1cccnc1 | -21.6%
CC(=O)N1CCc2nc(-c3ccc(F)cc3)nc(NC(C)C)c2CC1 | 6.79%
CC(Oc1ccc2c(c1)OCO2)C(=O)N1CCC(N2CCOCC2)CC1 (configuration not stated) | -162%
CC(C)(C(=O)NCC1CCN(Cc2cccnc2)C1)c1ccccc1 (configuration not stated) | 53.2%
CC(c1cccs1)N(C)Cc1cnc(-c2ccccn2)nc1 (configuration not stated) | -132%
Cc1nn(C)c(N(C)C)c1CNCc1ccccc1CN(C)C | 18.8%
CCN(CC)C(CNS(=O)(=O)c1ccc(C(=O)NC)cc1)c1ccco1 (configuration not stated) | -31.7%
N#Cc1ccc(N2CCCC3(CCN(c4cncnc4)C3=O)C2)nc1 (configuration not stated) | -38.5%
NC(=O)C1CCN(C(=O)c2ccc(OCc3cscn3)cc2)CC1 | -12.2%
COCCN(CC1CC1)c1nc(CCN)nc2ccccc12 | 12.1%
CC(NCc1ccc(F)cc1)c1ccc(S(C)(=O)=O)cc1 (configuration not stated) | -28.9%
Cn1cc(CN2CCOC(c3cccc(-c4cncnc4)n3)C2)cn1 (configuration not stated) | -54.2%
Cc1cc(NCCN2CCNC2=O)nc2cc3c(cc12)CCC3 | -14.4%
CCc1c(C)nc2ccccc2c1N1CCC(NC(C)=O)CC1 | 24.4%
COc1ccc(C(CNC(=O)c2c(C)noc2C)N(C)C)cc1 (configuration not stated) | -125%
COc1c(CNC2CCCOc3ccccc32)c(C)nn1C (configuration not stated) | -42.2%
Cc1cccn2cc(CN3CCCC(c4noc(C5CC5)n4)C3)nc12 (configuration not stated) | 54.6%
c1ncn(CC2CCCN(Cc3cn4ccsc4n3)C2)n1 (configuration not stated) | -48.4%

SMILES | INHIBITION
COc1c(CNC2CCOc3ccccc32)c(C(C)C)nn1C (configuration not stated) | -20.7%
CC(C)C(NCc1ccc(Cn2cncn2)cc1)c1ccccc1 (configuration not stated) | 50.1%
CCN(CCO)Cc1ccc(Br)c2cccnc12 | 54.2%
CCN(C)C[C@@H]1CN(S(=O)(=O)c2ccc(C#N)cc2)C[C@@H]1CO | 15.5%
COCC(=O)NCc1cc(=O)n2c(n1)CN(C)CCC2 | -101%
Cc1nn(C)c(C)c1-c1ccnc(N(C)Cc2nc(C(C)C)no2)n1 | 66.3%
O=C(NCc1nncn1-c1ccccc1)C1CCCCC1 | -107%
Cc1cc(C)n(CCN2CCC(N(C)Cc3noc(C4CC4)n3)C2)n1 (configuration not stated) | -148%
Cc1ccc(CN2CC[C@H]3[C@H](CC(Cn4cccn4)N3C)C2)s1 (some centres not stated) | 62.7%
C[C@]1(O)CN(CCC(N)=O)CC[C@@H]1Oc1cccc(F)c1 | -39.3%
CN(C)CC(=O)N1CCC2(CC(=O)N(c3cccc(C#N)c3)C2)C1 (configuration not stated) | -30%
O[C@@H]1C[C@H]2CN(CC3CCCCC3)[C@H](Cc3ccccc3)CN2C1 | 37.6%
CC(C)(NCc1cccc(C(N)=O)c1)c1ccc2c(c1)OCO2 | 19.8%
Cc1cc(C)n(C2CN(CC(O)c3ccc(C(F)(F)F)cc3)C2)n1 (configuration not stated) | 65.4%
O=C(c1cc(C2CC2)no1)N1C[C@@H]2CC[C@H]1CN(Cc1ccccn1)C2 | 9.2%
CCO[C@H]1C[C@@H](O)C12CCN(C1CCN(c3ccccc3C)CC1)CC2 | 10.7%
CCn1ccnc1CN1CCN(C(C)C(=O)NC2CCCC2)CC1 (configuration not stated) | 51%
CN(Cc1cccnc1)C1CCCN(Cc2noc(C3CC3)n2)C1 (configuration not stated) | 52.6%
Cc1noc(C)c1CN(C)C(=O)NC1CCOCC1 | 16%
O=C(c1ccc(Cl)cc1)N1CCn2c(nn(-c3cccc(Cl)c3)c2=O)C1 | -1.25%
CC(C)[C@@H]1CN(Cc2ccsc2)C[C@H]1NS(=O)(=O)N(C)C | 66.3%
O=C1CCC2(CCN(Cc3ccc(F)cc3Cl)CC2)CN1CCO | -54%

SMILES | INHIBITION
CN(C)c1nccc(C2CN(c3ccccc3)CCO2)n1 (configuration not stated) | -40.1%
O=C(CCN1CCOC(C(F)(F)F)C1)NCc1cccc(Cl)c1 (configuration not stated) | -53.515%
CC(=O)N1CCO[C@@H]2CN(S(=O)(=O)c3ccc(F)cc3)CC[C@@H]2C1 | -83.8%
CC1CCC(NCCNC(=O)c2cccs2)CC1 (configuration not stated) | 63.7%
Cn1cc(CN2C[C@@H]3COC[C@]3(COCC3CC3)C2)cn1 | -11.4%
Cc1cc(C)c2cc(CNCc3cccnc3)c3nn(C)c(=O)n3c2c1 | 31.5%
CC(C)N1[C@H](Cn2cccn2)C[C@@H]2CN(Cc3ccoc3)CC[C@@H]21 | 40.6%
C[C@@H]1CN(CCOCc2ccccc2)CC[C@@]1(O)C1CCC1 | 54.7%
CO[C@H]1CN(C)S(=O)(=O)[C@@]12CCN(Cc1ccccc1)C2 | -53.8%
Cc1ncc(CN2CCCC2)c2cc(C(=O)c3ccc(Br)cc3)oc12 | 67.5%
CN(C)C(=O)N1CC2(CCNCC2)c2cc(Cl)ccc21 | 25.5%
COc1ccc(CN2CCCC2c2cccc(F)c2)c(OC)c1OC (configuration not stated) | 60.2%
COc1ccccc1S(=O)(=O)N1CCC2(CC1)[C@H](O)C[C@@H]2O | -62.3%
OC[C@H]1CN(Cc2c(Cl)cncc2Cl)C[C@H]1CN1CCOCC1 | -53.1%
CCn1ncc2c(C(F)(F)F)cc(-c3ccn(C)n3)nc21 | -88%
Cc1cc(C(=O)N2CCc3nc4sc(C)cc4c(=O)n3CC2)on1 | -73.5%
Cc1ccc(C(C(=O)NC(C)(C)CN2CCCC2)N(C)C)cc1 (configuration not stated) | 52%
Cc1nc(NS(=O)(=O)c2cccc(F)c2C)no1 | -25.8%
Cn1ccnc1C(=O)N1CCC2(CCN2c2ncccn2)C1 (configuration not stated) | -49.3%
O=C(NCc1ccco1)[C@H]1CC[C@@H]2[C@@H](CCN2Cc2cccnc2)O1 | -34.5%
Cc1nnc(NCc2ccccc2F)c(C#N)c1C | 64.4%
CCc1ccc2nc(C)cc(C(=O)N[C@@H]3CCCNC3)c2c1 | 64.5%

SMILES | INHIBITION
Cc1ccc(C(C(=O)NCCN2CCCCCC2)N(C)C)cc1 (configuration not stated) | 58.5%
Cc1noc(CN(C)CC2CCN(CCO)CC2)n1 | -64%
Cc1cc(N2CCCC2)nc(CNS(=O)(=O)Cc2ccccc2)n1 | -63.1%
CCOc1ccc(N2CCCN=C2NC(=O)c2cccc(C)c2)cc1 | -77.5%
CC(C)(CNc1cccc(Cl)c1)NC(=O)C1CCCN(CC(N)=O)C1 (configuration not stated) | -34.6%
Cn1nc2c(cc1=O)CN(CCOc1ccccc1C#N)CC2 | 0.73%
O=C(c1cccc2cccnc12)N1CCCC(n2ccnc2)C1 (configuration not stated) | 55.4%
Cc1cc(CNC(=O)NCC(O)c2cccc(C(F)(F)F)c2)no1 (configuration not stated) | -34.1%
N[C@@H]1CC[C@@H](Nc2nccc(CCC(F)(F)F)n2)C1 | -4.32%
O=C(C1CCCN(Cc2ccccc2)C1)N1CCc2sccc2C1 (configuration not stated) | 12.7%
Cc1ccc(C(CNCc2cccn2C)N2CCOCC2)s1 (configuration not stated) | -38.5%
N#Cc1cccc(CN2CCC3(CC2)CC(c2ccncc2)C(=O)N3)c1 (configuration not stated) | -29.8%
c1cc(N2CCC3(COCc4cnc(NCC5CC5)nc43)C2)ncn1 (configuration not stated) | -14.7%
CCOCCN1C[C@H](c2cccc(OC)c2)[C@@H](N)C1 | -3.38%
Cc1ccc(S(=O)(=O)N2CCc3nc(C4CCNCC4)ncc3C2)cc1 | -51.4%
Cc1ccc(S(=O)(=O)N2CCC(S(=O)(=O)c3nncn3C)CC2)cc1C | -31.9%
O=S(=O)(NCC1(O)CCOc2ccccc21)c1ccc(Cl)s1 (configuration not stated) | -88.4%
CCN1CCO[C@@H]2CN(C(=O)c3ccc4[nH]ccc4c3)CC[C@@H]2C1 | -49.2%
CN(C)CC(=O)N1CC2(CCN(S(=O)(=O)c3ccccc3)C2)C1 | -21%
